Measurements published in ChEMBL document CHEMBL1961873, “Compounds: GSK PKIS; Assays: Nanosyn kinase panel” (2012).
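Further: reported value is the mean inhibition of CK1 gamma-1 kinase activity across replicate measurements.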

Each molecule was assayed against Casein kinase I isoform gamma-1 (Homo sapiens) (UniProt Q9HCP0). Details: at 1 µM.
Chain of Casein kinase I isoform gamma-1 (Homo sapiens) (Q9HCP0 whole entry, looked up, canonical isoform): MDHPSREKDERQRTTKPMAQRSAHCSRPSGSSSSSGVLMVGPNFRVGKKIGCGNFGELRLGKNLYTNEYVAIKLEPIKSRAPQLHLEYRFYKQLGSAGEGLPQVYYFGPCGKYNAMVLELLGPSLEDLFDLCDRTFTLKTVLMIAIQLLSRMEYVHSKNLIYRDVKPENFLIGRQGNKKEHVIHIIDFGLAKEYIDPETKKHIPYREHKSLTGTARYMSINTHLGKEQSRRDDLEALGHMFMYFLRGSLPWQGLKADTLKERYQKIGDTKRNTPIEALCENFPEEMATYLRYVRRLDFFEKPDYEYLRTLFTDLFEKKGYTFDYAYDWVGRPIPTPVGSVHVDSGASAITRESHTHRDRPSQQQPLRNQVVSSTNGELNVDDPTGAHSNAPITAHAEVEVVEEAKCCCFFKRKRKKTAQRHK
Work on `COc1cc(/C=N/Nc2ncnc3[nH]ncc23)ccc1O` yielded an inhibition of 19%. Molecule `COc1cc(Nc2nccc(Nc3ccc4c(C)n[nH]c4c3)n2)cc(OC)c1OC` has an inhibition of 1.23%. With `COc1cc2c(cc1Nc1nc(Nc3ccsc3C(N)=O)c3cc[nH]c3n1)N(C(=O)CN(C)C)CCC2(C)C` the inhibition was 21.1%. With `CCn1c(-c2nonc2N)nc2c(C#CC(C)(C)O)nc(OC[C@H](N)c3ccccc3)cc21` the inhibition was 5.61%. Work on `COC(=O)Nc1nc2ccc(S(=O)(=O)c3ccc(NC(=O)Nc4cc(C(F)(F)F)ccc4F)cc3)cc2[nH]1` yielded an inhibition of 2.83%. With `N#Cc1c(NC(=O)c2ccc(F)cc2)sc2c1CCCC2` the inhibition was 0.78%. Work on `CCn1c(-c2nonc2N)nc2c(C#CC(C)(C)O)ncc(OC3CCNCC3)c21` yielded an inhibition of 4.65%. `CCn1c(-c2nonc2N)nc2cnc(Oc3cccc(NC(=O)c4ccc(N(C)C)cc4)c3)cc21` showed an inhibition of 1.65%. Molecule `Fc1cccc(COc2ccc(Nc3ncnc4sc(-c5ccco5)cc34)cc2Cl)c1` has an inhibition of 4.42%. With `O=S(=O)(CCNCc1ccc(-c2ccc3ncnc(Nc4ccc(OCc5cccc(F)c5)c(Cl)c4)c3c2)o1)c1ccccc1` the inhibition was 6.77%. Molecule `COc1cccc(-n2ncc3c(N/N=C/c4ccc(F)cc4)ncnc32)c1` has an inhibition of 4.75%. In the case of `NC(=O)c1sc(-n2cnc3ccc(C(F)(F)F)cc32)cc1OCc1ccccc1Br`, the inhibition is reported as 3.78%. Molecule `NS(=O)(=O)c1ccc(N/N=C2\C(=O)Nc3ccc4ncccc4c32)cc1` has an inhibition of 8.12%. For `c1ccc(-c2nc3n(c2-c2ccc4c(c2)OCO4)CCC3)nc1`, the inhibition was 2.79%. For `CCNC(=O)O[C@H]1CN[C@H](C#Cc2cc3ncnc(Nc4ccc(OCc5cccc(F)c5)c(Cl)c4)c3s2)C1`, the inhibition was 2.01%. For `COc1ccc(-c2cc(-c3c[nH]nc3-c3ccccn3)ccn2)cc1`, the inhibition was 5.78%. `Nc1nc(-c2cccc(Cl)c2)c(-c2ccc3ncccc3n2)s1` showed an inhibition of 16.6%. With `Clc1ccc(-c2nn3ncccc3c2-c2ccnc(Nc3ccccc3)n2)cc1` the inhibition was 1.87%. In the case of `CCN1CCC(CC(=O)Nc2n[nH]c3nnc(-c4cccc(F)c4F)cc23)CC1`, the inhibition is reported as 2.08%. `CN1CCC(n2cnc(-c3ccc(F)cc3)c2-c2ccnc(N)n2)CC1` was tested, and the inhibition was 9.03%. `CNC(=O)c1cncc(/C=C/c2ccccc2Cl)c1` was tested, and the inhibition was -0.31%. `CC(C)COC(=O)c1ccc2c(c1)/C(=C/Nc1ccc(S(N)(=O)=O)cc1)C(=O)N2` showed an inhibition of 7.57%. Work on `CCN(CC)S(=O)(=O)c1ccc(OC)c(Nc2ncc(-c3ccccc3)o2)c1` yielded an inhibition of 0.27%. Work on `COc1ccc(-c2oc3ncnc(N)c3c2-c2ccc(NC(=O)Nc3cc(C(F)(F)F)ccc3F)cc2)cc1` yielded an inhibition of 3.7%. `COc1ccc(CNC(=O)c2ccc(-c3cc(-c4nnc(C)o4)ccc3C)cc2)cc1` was tested, and the inhibition was -0.25%. `CC(C)(CO)CNC(=O)c1ccc2c(c1)/C(=N/Nc1ccc(S(N)(=O)=O)cc1)C(=O)N2` was tested, and the inhibition was 4.11%. Work on `Cc1cccc2c1NC(=O)/C2=N\Nc1ccc(S(N)(=O)=O)cc1` yielded an inhibition of 3.11%. With `Cc1ccc2c(-c3ccnc(Nc4ccccc4)n3)c(-c3ccc(F)cc3)nn2n1` the inhibition was 32%. `CNC(=O)c1cccc(C#Cc2cncnc2Nc2ccc(OCc3cccc(F)c3)c(Cl)c2)c1` showed an inhibition of 1.46%. `c1cc(-c2cnn3nc(N4CCOCC4)ccc23)nc(NC2CC2)n1` showed an inhibition of 8.05%. `FC(F)(F)c1cccc(-c2nn3ncccc3c2-c2ccnc(Nc3ccc4c(c3)OCCO4)n2)c1` gave an inhibition of 4.21%. In the case of `CC1=C(C(=O)Nc2cc(Cl)c3[nH]ncc3c2)C(c2ccc(C(F)(F)F)cc2)CC(=O)N1` (centres undefined), the inhibition is reported as 3.25%. Work on `COc1cc(N2CCN(C(C)C)CC2)ccc1Nc1nc(Nc2ccc(F)cc2C(N)=O)c2cc[nH]c2n1` yielded an inhibition of 42.2%. `O=C(Nc1n[nH]c2cc(-c3ccc(F)cc3)ccc12)C1CC1` showed an inhibition of 3.21%.
